Experimental data: PubChem BioAssay (NCATS)
Several values for one entry are separate records, joined by “and”; a condition that tells them apart may be missing. Identical values can stand only once. Records with an inconclusive call do not appear. Activity calls are given as the source filed them. Unless noted, calls follow the shape of the dose curve; as a rule, active = well fitted curve in the direction sought with a large enough effect; inconclusive = small, poorly fitted or top-dose-only effect, or another doubt; inactive = no such curve, though single readings can be large; an effect the other way counts as inactive or inconclusive.

Assays:
[1] = biological target: Cellular tumor antigen p53 (Homo sapiens) (UniProt P04637); experiment: Primary qHTS for small molecule compounds that upregulate eGFP-tagged delta133p53alpha (in N-terminal) cells. (AID 2060322); settings: NCI-H358 eGFP-delta133p53alpha fluorescence, 24 h; activation: stronger effect = higher value;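 also: cells pre-induced with doxycycline then dosed without doxycycline; series mostly up to about 56 µM; 0% = DMSO vehicle and 100% = reference activator; nearly all actives have a fitted effect of over 75% in size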
Method in brief: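 NCI-H358 cells pre-induced 24 h with 10 ng/ml doxycycline for eGFP-delta133p53alpha, plated dox-free and exposed 24 h at 37C to titrated compounds. Fixed, Hoechst-stained; gated GFP peak intensity by laser scanning cytometry, normalized to DMSO (0%) and 57.5 uM 5-azacytidine (100%).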

[2] = biological target: Cellular tumor antigen p53 (Homo sapiens) (UniProt P04637); experiment: Primary qHTS for small molecule compounds that upregulate eGFP-tagged delta133p53alpha (in C-terminal) cells. (AID 2060324);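 also: 0% = DMSO wells and 100% = 57.5 µM 5-azacytidine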
Method in brief: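 Read-out: gated-cell GFP peak intensity (laser scanning cytometer), plate-normalized with DMSO as 0% activity, after 24 h compound exposure at 37C. Cells were C-terminal eGFP-tagged delta133p53alpha NCI-H358, doxycycline-induced (100 ng/ml, 24 h) before plating.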

[3] = biological target: Aldehyde dehydrogenase, mitochondrial (Homo sapiens) (UniProt P05091); experiment: qHTS for Inhibitors of the Aldehyde Dehydrogenase Family (ALDH2) Validation screens (AID 2061302; active = well fitted inhibition curve with a large enough effect; title and protocol of this record describe different tests;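 also: plate controls were DMSO vehicle for no effect and maximal DPI positive control response for full effect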)
[4] = biological target: Retinaldehyde dehydrogenase 3 (Homo sapiens) (UniProt P47895); experiment: qHTS for Inhibitors of the Aldehyde Dehydrogenase Family (ALDH1A3) Validation screen (AID 2061312); also: % is scaled to controls: 0 for no effect and ±100 for the full control effect; nearly all actives have a fitted effect of over 45% in size

Sequence of Cellular tumor antigen p53 (Homo sapiens) (P04637 whole entry, looked up): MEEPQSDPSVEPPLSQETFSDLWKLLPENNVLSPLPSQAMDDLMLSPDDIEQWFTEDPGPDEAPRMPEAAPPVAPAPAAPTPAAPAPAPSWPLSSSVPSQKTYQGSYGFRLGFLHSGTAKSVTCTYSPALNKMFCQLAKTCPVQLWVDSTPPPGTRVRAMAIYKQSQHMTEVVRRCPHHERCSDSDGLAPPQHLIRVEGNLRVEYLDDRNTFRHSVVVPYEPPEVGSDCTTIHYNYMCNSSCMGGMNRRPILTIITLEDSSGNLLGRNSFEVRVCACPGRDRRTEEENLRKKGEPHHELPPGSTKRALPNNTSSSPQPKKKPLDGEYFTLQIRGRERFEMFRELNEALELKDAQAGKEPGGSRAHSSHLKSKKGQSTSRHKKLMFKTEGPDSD

CCN(CC)CCNC(=O)c1ccc(NC(C)=O)cc1
inactive: activation [1] 18.6% and -9.2% | Potency [2] | Potency [3] | Potency [4]

O=C1/C(=C/c2ccsc2)CC/C1=C\c1cccs1
inactive: activation [1] 14.3% | Potency [2] | Potency [3] | Potency [4]

O=C(CCCN1CCC(O)(c2ccc(Cl)cc2)CC1)c1ccc(F)cc1
inactive: activation [1] 37.6% and -8.4% | Potency [2] | Potency [3] | Potency [4]

CN1CC(O)C(O)C(O)C1CO (centres undefined)
inactive: activation [1] 9.95% | Potency [2] | Potency [3] | Potency [4]

COc1ccc(-c2cc(=O)c3c(O)c(OC)c(OC)cc3o2)cc1O
inactive: activation [1] 37.1% | Potency [2] | Potency [3] | Potency [4]

O=C(O)CC[C@@H](C(=O)O)N1C(=O)c2ccccc2C1=O
inactive: activation [1] -14.6% | Potency [2] | Potency [3] | Potency [4]

C#CC(N)CCC(=O)O (centres undefined)
inactive: activation [1] -41.5% | Potency [2] | Potency [3] | Potency [4]

OC[C@H]1O[C@@H](n2cnc3c(NC4CCCCC4)ncnc32)[C@H](O)[C@@H]1O
inactive: activation [1] 5.46% | Potency [2] | Potency [3] | Potency [4]

CCCCCCCCCCCCCCCC(=O)OC(CC(=O)O)C[N+](C)(C)C (centres undefined)
inactive: activation [1] -11.1% | Potency [2] | Potency [3] | Potency [4]

Nc1ccc(CCNc2ncnc3c2ncn3C2OC(CO)C(O)C2O)cc1 (centres undefined)
inactive: activation [1] -6.89% | Potency [2] | Potency [3] | Potency [4]

Cc1nc(N=Nc2ccc(S(=O)(=O)O)cc2S(=O)(=O)O)c(COP(=O)(O)O)c(C=O)c1O
inactive: activation [1] -9.78% | Potency [2] | Potency [3] | Potency [4]
